Reference: PubChem BioAssay AID1159580 (chemical genetic matrix, 2015)
Values joined by “and” are separate entries in the source; they are usually repeats but may differ in a detail not shown here. Equal values may be shown once. The campaign covered roughly 5,500 compounds. About 2,000 (36%) were called active. Another 18% or so got no clear call; they are omitted. Rule as the data show it: active = normalized growth mostly below about 0.91 (no sharp cut-off); inconclusive = no clear call, values can overlap the other calls; inactive = mostly above about 0.92. This is one part of the list.

Experiment: chemical genetic growth profiling, strain panel (AID 1159580);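 also: tested at 20 µM; growth read once vehicle control cultures reached saturation at 30 °C; 1 = growth at the plate median or of vehicle wells; lower values mean less growth of the strain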
Conditions: growth OD

Measured: normalized growth

C[N+](C)(C)CCOC(N)=O
inactive: S. cerevisiae deletion strains, locus YKL068W, active compounds read low 0.981 | S. cerevisiae deletion strains, locus YKL085W, strain MDH1 (second series), active compounds read low 0.969 | S. cerevisiae deletion strains, locus YKL085W, strain MDH1, active compounds read low 0.969 | S. cerevisiae deletion strains, locus YKL160W, strain elf1, active compounds read low 1.02 | S. cerevisiae deletion strains, locus YKL190W, strain CNB1, active compounds read low 1 | S. cerevisiae deletion strains, locus YKR001C, strain vps1, active compounds read low 0.991 | S. cerevisiae deletion strains, locus YKR026C, strain gcn3, active compounds read low 0.988 | S. cerevisiae deletion strains, locus YKR091W, strain srl3, active compounds read low 1 | S. cerevisiae deletion strains, locus YLL001W, strain dnm1, active compounds read low 0.998 | S. cerevisiae deletion strains, locus YLL026W, active compounds read low 1 | S. cerevisiae deletion strains, locus YLL041C, strain sdh2, active compounds read low 1.01 | S. cerevisiae deletion strains, locus YLR027C, strain aat2, active compounds read low 1.01 | S. cerevisiae deletion strains, locus YLR039C, strain RIC1, active compounds read low 0.993 | S. cerevisiae deletion strains, locus YLR058C, strain SHM2, active compounds read low 1 | S. cerevisiae deletion strains, locus YLR102C, strain apc9, active compounds read low 0.986 | S. cerevisiae deletion strains, locus YLR113W, strain HOG1, active compounds read low 0.959 | S. cerevisiae deletion strains, locus YLR221C, strain rsa3, active compounds read low 1.01 | S. cerevisiae deletion strains, locus YLR258W, strain gsy2, active compounds read low 1.02 | S. cerevisiae deletion strains, locus YLR262C, strain YPT6 (second series), active compounds read low 1.02 | S. cerevisiae deletion strains, locus YLR262C, strain YPT6, active compounds read low 0.991 | S. cerevisiae deletion strains, locus YLR268W, strain sec22, active compounds read low 0.978 | S. cerevisiae deletion strains, locus YLR320W, strain mms22, active compounds read low 1.03 | S. cerevisiae deletion strains, locus YLR330W, strain CHS5, active compounds read low 1 | S. cerevisiae deletion strains, locus YLR342W, strain FKS1 (second series), active compounds read low 1.12 | S. cerevisiae deletion strains, locus YLR342W, strain FKS1, active compounds read low 1.01 | S. cerevisiae deletion strains, locus YLR357W, strain rsc2, active compounds read low 1 | S. cerevisiae deletion strains, locus YLR370C, strain arc18, active compounds read low 1.01 | S. cerevisiae deletion strains, locus YLR371W, strain rom2, active compounds read low 0.97 | S. cerevisiae deletion strains, locus YLR384C, strain iki3, active compounds read low 1.04 | S. cerevisiae deletion strains, locus YLR418C, strain cdc73, active compounds read low 0.983 | S. cerevisiae deletion strains, locus YML016C, strain PPZ1, active compounds read low 1.02 | S. cerevisiae deletion strains, locus YML032C, strain rad52, active compounds read low 0.993 | S. cerevisiae deletion strains, locus YML120C, strain ndi1, active compounds read low 1.02 | S. cerevisiae deletion strains, locus YML124C, strain tub3, active compounds read low 0.974 | S. cerevisiae deletion strains, locus YMR058W, strain fet3, active compounds read low 1.02 | S. cerevisiae deletion strains, locus YMR078C, strain ctf18, active compounds read low 0.956 | S. cerevisiae deletion strains, locus YMR125W, strain sto1, active compounds read low 1.03 | S. cerevisiae deletion strains, locus YMR129W, active compounds read low 1.02 | S. cerevisiae deletion strains, locus YMR205C, strain PFK2, active compounds read low 1.02 | S. cerevisiae deletion strains, locus YMR223W, strain ubp8, active compounds read low 0.975 | S. cerevisiae deletion strains, locus YMR231W, strain pep5, active compounds read low 1.02 | S. cerevisiae deletion strains, locus YMR263W, strain SAP30, active compounds read low 1 and 0.986 | S. cerevisiae deletion strains, locus YMR307W, strain GAS1, active compounds read low 1.16 | S. cerevisiae deletion strains, locus YNL067W, strain RPL9B, active compounds read low 0.961 | S. cerevisiae deletion strains, locus YNL071W, strain lat1, active compounds read low 1.01 | S. cerevisiae deletion strains, locus YNL128W, strain TEP1, active compounds read low 0.971 | S. cerevisiae deletion strains, locus YNL153C, strain GIM3, active compounds read low 0.963 | S. cerevisiae deletion strains, locus YNL175C, strain NOP13, active compounds read low 0.973 | S. cerevisiae deletion strains, locus YNL183C, strain NPR1, active compounds read low 0.938 | S. cerevisiae deletion strains, locus YNL197C, strain WHI3, active compounds read low 0.991 | S. cerevisiae deletion strains, locus YNL209W, strain ssb2, active compounds read low 1.01 | S. cerevisiae deletion strains, locus YNL224C, strain SQS1, active compounds read low 0.991 | S. cerevisiae deletion strains, locus YNL233W, strain BNI4, active compounds read low 0.99 | S. cerevisiae deletion strains, locus YNL248C, strain rpa49, active compounds read low 1.03 | S. cerevisiae deletion strains, locus YNL250W, strain rad50, active compounds read low 0.969 | S. cerevisiae deletion strains, locus YNL271C, strain bni1, active compounds read low 0.979 | S. cerevisiae deletion strains, locus YNL298W, strain CLA4, active compounds read low 0.977 | S. cerevisiae deletion strains, locus YNL307C, strain MCK1, active compounds read low 0.982 | S. cerevisiae deletion strains, locus YNL322C, strain KRE1 (second series), active compounds read low 1.02 | S. cerevisiae deletion strains, locus YNL322C, strain KRE1, active compounds read low 0.989 | S. cerevisiae deletion strains, locus YNR049C, strain mso1, active compounds read low 1.02 | S. cerevisiae deletion strains, locus YNR052C, strain pop2, active compounds read low 0.97 | S. cerevisiae deletion strains, locus YOL012C, strain htz1 0.907 | S. cerevisiae deletion strains, locus YOL147C, strain pex11, active compounds read low 0.978 | S. cerevisiae deletion strains, locus YOR001W, strain rrp6, active compounds read low 1.03 | S. cerevisiae deletion strains, locus YOR061W, strain CKA2, active compounds read low 1 | S. cerevisiae deletion strains, locus YOR069W, strain VPS5, active compounds read low 1 | S. cerevisiae deletion strains, locus YOR070C, strain gyp1, active compounds read low 1.01 | S. cerevisiae deletion strains, locus YOR080W, strain dia2, active compounds read low 1.03 | S. cerevisiae deletion strains, locus YOR083W, strain WHI5 (second series), active compounds read low 1.01 | S. cerevisiae deletion strains, locus YOR083W, strain WHI5, active compounds read low 1.03 | S. cerevisiae deletion strains, locus YOR106W, strain vam3, active compounds read low 1.01 | S. cerevisiae deletion strains, locus YOR136W, strain idh2, active compounds read low 0.976 | S. cerevisiae deletion strains, locus YOR144C, strain elg1, active compounds read low 0.982 | S. cerevisiae deletion strains, locus YOR184W, strain ser1, active compounds read low 0.973 | S. cerevisiae deletion strains, locus YOR231W, strain MKK1, active compounds read low 1 | S. cerevisiae deletion strains, locus YOR265W, strain rbl2, active compounds read low 1.01 | S. cerevisiae deletion strains, locus YOR270C, strain vph1, active compounds read low 1.05 | S. cerevisiae deletion strains, locus YOR290C, strain snf2, active compounds read low 1.02 | S. cerevisiae deletion strains, locus YOR316C, strain cot1, active compounds read low 0.976 | S. cerevisiae deletion strains, locus YPL051W, strain arl3, active compounds read low 1.02 | S. cerevisiae deletion strains, locus YPL055C, strain LGE1, active compounds read low 0.997 and 0.999 | S. cerevisiae deletion strains, locus YPL078C, strain atp4, active compounds read low 1.01 | S. cerevisiae deletion strains, locus YPL106C, strain sse1, active compounds read low 1.04 | S. cerevisiae deletion strains, locus YPL240C, strain hsp82, active compounds read low 1.02 | S. cerevisiae deletion strains, locus YPL241C, strain CIN2, active compounds read low 1.01 | S. cerevisiae deletion strains, locus YPL256C, strain CLN2, active compounds read low 0.993 | S. cerevisiae deletion strains, locus YPR119W, strain clb2, active compounds read low 0.973 | S. cerevisiae deletion strains, locus YPR141C, strain kar3, active compounds read low 0.973 | S. cerevisiae deletion strains, locus YPR163C, strain tif3, active compounds read low 0.985 | S. cerevisiae deletion strains, locus YPR167C, strain met16, active compounds read low 0.975 | S. cerevisiae deletion strains, strain wtn01, active compounds read low 1.01 | S. cerevisiae strains, strain wild type, active compounds read low 1.01
